Measured values: PubChem BioAssay AID1259245 (Vanderbilt High Throughput Screening Facility, 2017)
Out of some 40,000 compounds screened, about 1,400 (3.5%) were called active.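 How the source made its calls: active means any of four per-well response measures lying three or more SD from its plate-wide compound average, in either direction; inactive means the rest, inconclusive results apart.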 The full list was thinned out, with actives kept by preference.

These compounds were tested against Voltage-dependent calcium channel gamma-2 subunit (Mus musculus) + Glutamate receptor 2 (Rattus norvegicus) (UniProt O88602+P19491) (assay: AMPAR-TARP gamma-2 complex positive or negative modulation – cell-based, membrane potential dye, primary screen (AID 1259245)). Conditions: HEK293 GluA2+stargazin, membrane potential dye (FDSS), glutamate EC50, at 30 µM, hits were called plate by plate, in both directions; compound max-min signal: compound-alone response (agonism); glutamate slope, % of max: measured here: glutamate response slope, % max.
Sequence of Voltage-dependent calcium channel gamma-2 subunit (Mus musculus) + Glutamate receptor 2 (Rattus norvegicus) (O88602 whole entry, looked up): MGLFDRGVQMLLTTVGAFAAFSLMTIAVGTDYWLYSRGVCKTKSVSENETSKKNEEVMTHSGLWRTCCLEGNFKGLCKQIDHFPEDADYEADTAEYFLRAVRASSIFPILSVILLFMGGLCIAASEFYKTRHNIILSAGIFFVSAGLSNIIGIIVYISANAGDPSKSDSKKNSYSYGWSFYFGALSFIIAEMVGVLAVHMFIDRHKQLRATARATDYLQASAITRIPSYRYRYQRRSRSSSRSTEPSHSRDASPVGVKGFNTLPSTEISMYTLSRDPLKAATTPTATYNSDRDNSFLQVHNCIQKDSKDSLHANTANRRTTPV
Sequence of Voltage-dependent calcium channel gamma-2 subunit (Mus musculus) + Glutamate receptor 2 (Rattus norvegicus) (P19491 whole entry, looked up): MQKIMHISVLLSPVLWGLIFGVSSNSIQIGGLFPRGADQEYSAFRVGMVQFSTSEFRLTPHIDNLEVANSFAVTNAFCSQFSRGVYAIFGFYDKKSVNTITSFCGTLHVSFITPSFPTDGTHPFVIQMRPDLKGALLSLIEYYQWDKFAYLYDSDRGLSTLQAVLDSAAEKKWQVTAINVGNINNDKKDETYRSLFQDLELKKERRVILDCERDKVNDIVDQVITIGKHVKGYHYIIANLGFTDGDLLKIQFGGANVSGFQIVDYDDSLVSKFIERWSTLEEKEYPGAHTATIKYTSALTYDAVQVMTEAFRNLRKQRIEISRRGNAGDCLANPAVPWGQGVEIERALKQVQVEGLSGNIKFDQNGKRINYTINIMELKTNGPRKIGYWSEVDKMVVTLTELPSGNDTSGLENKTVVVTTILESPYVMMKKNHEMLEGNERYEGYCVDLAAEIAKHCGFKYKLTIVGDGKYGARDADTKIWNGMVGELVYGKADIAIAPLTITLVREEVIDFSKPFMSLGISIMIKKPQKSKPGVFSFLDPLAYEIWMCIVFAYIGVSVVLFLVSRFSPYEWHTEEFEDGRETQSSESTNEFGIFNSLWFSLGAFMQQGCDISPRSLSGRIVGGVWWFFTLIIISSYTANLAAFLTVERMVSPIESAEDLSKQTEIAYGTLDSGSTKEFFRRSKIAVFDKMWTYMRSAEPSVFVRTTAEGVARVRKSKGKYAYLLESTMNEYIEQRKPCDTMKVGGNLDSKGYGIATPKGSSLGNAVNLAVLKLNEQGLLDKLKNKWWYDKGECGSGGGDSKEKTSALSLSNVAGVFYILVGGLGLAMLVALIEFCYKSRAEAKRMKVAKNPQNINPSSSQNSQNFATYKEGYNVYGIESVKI

Row | Compound | compound max-min signal | glutamate response, % of max | glutamate slope, % of max [%]
1 | O=S(=O)(c1ccc(F)cc1F)N1CCN(c2ccc(-c3cccs3)nn2)CC1 | 0.0403 | 12.3% (inactive) | 30.1
2 | CC(=O)N1CCN(c2ccnc3c2c(=O)n(CC(=O)NCc2ccco2)c(=O)n3C)CC1 | 0.103 | 49.5% (inactive) | 74.3
3 | CC(C)C(=O)Nc1ccc(SCC(=O)c2ccccc2)nn1 | 0.113 | 25.4% (inactive) | 42.3
4 | COc1ccc(/C=C2\Oc3c(ccc4c3CN(c3ccc(F)cc3)CO4)C2=O)c(OC)c1OC | 0.103 | 23.7% (inactive) | 51.7
5 | O=C(NCCCN1CCCC1=O)C(=O)Nc1c2c(nn1-c1cccc(Cl)c1)CSC2 | 0.0244 | 21.6% (inactive) | 47
6 | COc1ccc(C(=O)N2CCc3cc(S(=O)(=O)NC4CCCC4)ccc32)cc1 | 0.109 | 49% (inactive) | 67.4
7 | O=S(=O)(NC1(c2nc(-c3ccsc3)no2)CCCCC1)c1ccccc1 | 0.127 | 19.9% (active) | 36.2
8 | CN(C)C(=O)N1CCN(S(=O)(=O)c2ccc(F)cc2)CC1 | 0.11 | 30.6% (inactive) | 58.2
9 | O=C(Nc1ccc([N+](=O)[O-])cc1Br)c1ccncc1 | 0.216 | 21.7% (active) | 38.8
10 | COc1ccc(SCCC(=O)N2CCN(c3nc4ccc(F)cc4s3)CC2)cc1 | 0.0995 | 50.5% (inactive) | 60.6
11 | CCOC(=O)N1CCN(/C=C2\Oc3c(ccc(O)c3C)C2=O)CC1 | 0.132 | 21.6% (inactive) | 32.3
12 | COCC(C)(O)CNC(=O)c1cc(C)oc1C (stereo unspecified) | 0.0874 | 39.3% (inactive) | 66.3
13 | COc1cccc(C(CNC(=O)c2ccc(OC(C)C)cc2)N2CCOCC2)c1 (stereo unspecified) | 0.0693 | 22.5% (inactive) | 42.1
14 | CC(NC(=O)C12CC3CC(CC(C3)C1)C2)C(=O)N/N=C/c1ccc([N+](=O)[O-])o1 (stereo unspecified) | 0.133 | 27.9% (inactive) | 52.7
15 | CCOC(=O)CNC(=O)C(=O)c1c(C)[nH]c2ccccc12 | 0.14 | 51.3% (inactive) | 67.4
16 | COc1cn(CC(=O)Nc2ccc3c(c2)OCO3)c(CSc2nnnn2C)cc1=O | 0.0535 | 23.6% (inactive) | 48.2
17 | Cc1cnc2c(c1SCc1ccc([N+](=O)[O-])cc1)c(=O)n(C)c(=O)n2C | 0.158 | 47.1% (active) | 69.5
18 | COc1ccc(C(CNC(=O)c2cc(C)cc(C)c2)N2CCOCC2)cc1 (stereo unspecified) | 0.0728 | 37.2% (inactive) | 50.1
19 | COCc1cnc2c(c1SCc1ccc(Br)cc1)c(=O)n(C)c(=O)n2C | 0.0342 | 27% (inactive) | 47.1
20 | COc1ccc(CN(CC(=O)N(C)c2ccccc2)S(=O)(=O)c2cccnc2)cc1 | 0.128 | 30.9% (inactive) | 52.8
21 | CCCC(CCC)C(=O)Nc1cc(C)nn1-c1nc2c(cnn2-c2cccc(Cl)c2)c(=O)[nH]1 | 0.134 | 34% (inactive) | 47.5
22 | CC(=O)N1CC(C(=O)Nc2cccc3nsnc23)C1 | 0.0775 | 30.1% (inactive) | 49.8
23 | O=C(/C=C/c1cccs1)NCC1CCN(C(=O)COc2ccccc2)CC1 | 0.0649 | 42% (inactive) | 61.3
24 | CS(=O)(=O)N1CCCCC1C(=O)Nc1nc(-c2ccccn2)cs1 (stereo unspecified) | 0.116 | 43% (inactive) | 58.9

Row | Compound | compound max-min signal | glutamate response, % of max | glutamate slope, % of max [%]
25 | CCCCc1ccc(-n2c(C)cn3c4c(=O)n(CC(=O)OC)c(=O)n(C)c4nc23)cc1 | 0.103 | 55.1% (inactive) | 73.4
26 | CN1CCc2c(sc(NC(=O)c3ccc(Br)cc3)c2-c2nc3ccccc3s2)C1 | 0.139 | 53.9% (inactive) | 74
27 | Cc1ccc(CN2C(=O)NC3(CCN(C(=O)c4ccccc4F)CC3)C2=O)cc1 | 0.0483 | 11.7% (inactive) | 23.5
28 | COc1ccc2c(=O)c(Oc3ccc(C(=O)N4CCN(c5ccccn5)CC4)cc3)c(C)oc2c1 | 0.0327 | 28.3% (active) | 56.7
29 | CCOC(=O)N1CCc2c(sc(NC(=O)c3ccccc3Cl)c2-c2nc3ccccc3s2)C1 | 0.11 | 43.3% (inactive) | 61.3
30 | O=S(=O)(Cc1ccc(Cl)cc1)c1ccc(NCc2ccccc2)nn1 | 0.0863 | 49.2% (inactive) | 64.8
31 | COCCNC(=O)c1ccc(Oc2c(C)oc3cc(OC)ccc3c2=O)cc1 | 0.0907 | 9.44% (inactive) | 21.9
32 | Cc1ccc(C(=O)Nc2ccc(SCC(=O)NCc3ccc4c(c3)OCO4)nn2)cc1 | 0.0549 | 27.8% (inactive) | 49.8
33 | CCCOC(=O)CC1C(=O)NCCN1C(=S)NC(=O)c1cccc(Cl)c1 (stereo unspecified) | 0.102 | 20% (inactive) | 39.3
34 | COc1cccc(-c2noc(C3CCN(S(=O)(=O)c4ccc(C)cc4)CC3)n2)c1OC | 0.0999 | 28.5% (inactive) | 52.6
35 | Cc1cc(NC(=O)c2ccc3c(c2)OCO3)n(-c2nc3c(cnn3-c3cccc(Cl)c3)c(=O)[nH]2)n1 | 0.15 | 27.3% (active) | 36
36 | CCNC(=O)CSc1nc(-c2ccccc2)c(NC(=O)CC2CCCC2)s1 | 0.0584 | 31.3% (inactive) | 44.8
37 | Cc1ccc(F)cc1NC(=O)CSc1ncc(S(=O)(=O)c2ccc(Cl)s2)c(N)n1 | 0.162 | 28.9% (inactive) | 52.4
38 | COc1cc(CN2CCN(c3nccn3C)CC2)cc(OC)c1 | 0.0438 | 12.8% (inactive) | 27.6
39 | COc1ccc(NC(C)=O)cc1NC(=O)CCCn1nc(-c2ccccc2)ccc1=O | 0.08 | 33.8% (inactive) | 52.7
40 | O=C(NCCn1ncc2c(N3CCOCC3)ncnc21)c1ccc2c(c1)OCO2 | 0.0657 | 28.9% (inactive) | 49.6
41 | O=C(Nc1sc2ccccc2c(=O)c1-c1ccc2c(c1)OCO2)c1ccco1 | 0.14 | 24.9% (inactive) | 55.4
42 | COc1ccc(-n2nc3c(c2NC(=O)C(=O)NC2CCCC2)CS(=O)(=O)C3)cc1 | 0.0561 | 41.9% (inactive) | 51.3
43 | COc1ccc(C(CNC(=O)c2ccccc2Cl)N2CCOCC2)cc1 (stereo unspecified) | 0.07 | 35.7% (active) | 45.9
44 | COc1ccc(NC(=O)COc2ccccc2F)cc1N1CCCCC1=O | 0.0429 | 20.8% (inactive) | 35.3
45 | CCOc1ccccc1C(=O)N1CCN(c2ccc(-c3ccccn3)nn2)CC1 | 0.189 | 31.9% (active) | 43.1
46 | Cc1nc2ccccn2c1C(=O)NCC(O)(c1ccccc1)C(F)(F)F (stereo unspecified) | 0.141 | 14.1% (inactive) | 49.7
47 | CC1CC(=O)Nc2c1c(NC(=O)c1ccc3c(c1)OCO3)nn2C (stereo unspecified) | 0.11 | 23.6% (active) | 38.4
48 | O=C(NC(C(=O)O)C12CC3CC(CC(C3)C1)C2)c1cc([N+](=O)[O-])ccc1Cl (stereo unspecified) | 0.0736 | 35.4% (inactive) | 56.5

Row | Compound | compound max-min signal | glutamate response, % of max | glutamate slope, % of max [%]
49 | Cc1ccc(S(=O)(=O)Nc2ccccc2C(=O)Nc2ccc3c4c(cccc24)CC3)cc1 | 0.105 | 43.6% (inactive) | 62.4
50 | CCOc1ccc(C)cc1S(=O)(=O)Nc1cc(Cl)ccc1O | 0.184 | 20.5% (inactive) | 42.7
51 | O=S(=O)(c1ccc(C2CCCCC2)cc1)N1CCC(Cc2ccccc2)CC1 | 0.0564 | 25.6% (inactive) | 44.4
52 | Cc1cnc2c(c1SCC(=O)O)c(=O)n(C)c(=O)n2C | 0.0266 | 30.3% (inactive) | 58
53 | O=C(NCc1ccc2c(c1)OCO2)c1ccc(=O)[nH]n1 | 0.05 | 25.6% (inactive) | 54.3
54 | CC1CCN(CC(O)COc2ccc(C(=O)c3ccccc3)cc2)CC1 (stereo unspecified) | 0.0506 | 53.3% (inactive) | 82.1
55 | COc1ccc(NC(C)=O)cc1NC(=O)c1ccc(=O)[nH]n1 | 0.159 | 38.5% (active) | 57.1
56 | COc1ccc(C)cc1S(=O)(=O)NCC1CCN(C2CCCC2)CC1 | 0.046 | 35.2% (inactive) | 60.4
57 | Cc1cc(N(C)C)nc(-n2cc([N+](=O)[O-])cn2)n1 | 0.178 | 35.4% (active) | 63.4
58 | O=C(Nc1ccc(N2CCCS2(=O)=O)cc1)c1ccc([N+](=O)[O-])cc1 | 0.0338 | 28.1% (inactive) | 51.8
59 | COc1ccc(C)cc1S(=O)(=O)Nc1cc(Cl)ccc1O | 0.201 | 17.5% (active) | 33.4
60 | COC(=O)Cn1c(=O)c2c(nc3n(-c4ccccc4C)c(C)c(C)n23)n(C)c1=O | 0.0754 | 36.6% (inactive) | 56.4
61 | O=C(CCCn1nc(-c2ccc(Cl)cc2)ccc1=O)Nc1ccc(F)c(F)c1 | 0.175 | 35.4% (inactive) | 51.5
62 | O=c1oc2ccc(Cl)cc2cc1S(=O)(=O)c1ccccc1F | 0.0854 | 39.3% (inactive) | 60
63 | Cc1ccc(S(=O)(=O)N2CCCCC2CCN)cc1 (stereo unspecified) | 0.0595 | 35.1% (inactive) | 57.7
64 | COc1cc(NC(=O)CSC2=NC3(CCCC3)N=C2c2ccccc2)cc(OC)c1 | 0.0812 | 57.8% (active) | 80.4
65 | Cn1nnc2c(N(CCc3ccccc3)Cc3ccccc3)ncnc21 | 0.0947 | 34% (inactive) | 57.6
66 | COc1ccc(OC)c2sc(N(CCN3CCOCC3)C(=O)c3cccc(F)c3)nc12 | 0.177 | 47.1% (inactive) | 60.4
67 | Cc1cc(NC(=O)C(C)Oc2ccccc2)n(-c2nc3c(cnn3-c3ccc(C)c(C)c3)c(=O)[nH]2)n1 (stereo unspecified) | 0.407 | 19.4% (active) | 19.7
68 | Cn1cccc1C(CNC(=O)C(=O)Nc1ccccc1F)N1CCOCC1 (stereo unspecified) | 0.0712 | 30.1% (inactive) | 55
69 | CC(C)c1ccc(NC(=O)C(=O)NCCN2CCN(c3ccc(Cl)cc3)CC2)cc1 | 0.121 | 29.8% (inactive) | 55.1
70 | Cn1nc(NC(=O)/C=C\c2ccc3c(c2)OCO3)c2c1NC(=O)CC2c1ccco1 (stereo unspecified) | 0.119 | 38.8% (inactive) | 66.5
71 | COC(=O)c1ccc(CSc2cc(N3CCN(c4ccccc4F)CC3)ncn2)o1 | 0.0593 | 58.6% (active) | 59.5
72 | O=C(NCc1ccccc1)N1CCN(c2ccc(-c3ccncc3)nn2)CC1 | 0.115 | 17.8% (inactive) | 40.4
